Among the data in PubChem BioAssay (EPA / NIEHS) are AC50 and outcome values, retold here.

Assay [1] can be described thus: STM_H9_CystineISnorm_perc: Stemina devTOX quickPredict H9 human embryonic stem cell (hESC)-based Assay for Cystine (CYSS) Metabolite Biomarker, Normalized (AID 2283713; active = hit-call score of the fitted dose curve at least 0.9, where 1 is the maximum; inactive = score below 0.9). In a few lines: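 Cells are held undifferentiated and treated for 72h, receiving fresh medium with compound every 24h. Cystine secreted during the final day is quantified by UPLC-HRMS against a labeled spike-in, then expressed relative to the DMSO vehicle median.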

The nature of assay [2]: STM_H9_OrnCyssISnorm_ratio: Stemina devTOX quickPredict H9 human embryonic stem cell (hESC)-based Assay for Ornithine (ORN):Cystine (CYSS) Ratio (AID 2283714). In a few lines:
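H9 hESC, 72h, q24h re-dose; last-day media → acetonitrile deproteinization → UPLC-HRMS. ORN:CYSS ratio from isotope-normalized EIC areas, vs 0.1% DMSO; MTX references on each plate.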

A short description of assay [3]: Tanguay_ZF_120hpf_ActivityScore_legacy: (Legacy) Oregon State University Tanguay Lab 120 Hour Post-fertilization zebrafish Assay Score for Activity (AID 2283742).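 As to AC50: dechorionated Tropical 5D wild-type zebrafish embryos held singly per well; static exposure from 6 hpf until 120 hpf at 28 °C.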 In a few lines:
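In this whole-embryo screen, dechorionated zebrafish were exposed from 6 hpf until 120 hpf at 28C under a 0.64% DMSO vehicle. Developmental malformations and death were recorded by brightfield microscopy as binary endpoints.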

Assay [4] can be described thus: CEETOX_H295R_MTT_cell_viability: Viability Assessment in the CeeTox HT-H295R MTT Assay (AID 2283718; active = hit-call score of the fitted dose curve at least 0.9, where 1 is the maximum; inactive = score below 0.9;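 as to AC50: curve fitted both ways so AC50 may mark viability loss or gain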). In a few lines: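 H295R cells prestimulated 48 h with 10 uM forskolin, then exposed 48 h to test chemical (0.1% DMSO final). Viability by MTT (0.5 mg/ml, 4 h, 37 C), absorbance 570/650 nm; percent change versus DMSO, bidirectional fit.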
In assay [5] the target is Luciferin 4-monooxygenase (Photinus pyralis) (UniProt P08659). Kind of assay: CCTE_Simmons_QuantiLum_inhib_2: CCTE's Firefly Luciferase Inhibition Assay, Simmons Lab (AID 2283767). In a few lines:
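First, 5 ng purified luciferase in phosphate buffer with BSA is dispensed per well. Next, test chemicals (5 nM to 87.5 uM final, 0.5% DMSO) are added and incubated 30 min at 37C in darkness. Finally, luciferin reagent is injected and luminescence read kinetically.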

Read-out in assay [6]: Glyceraldehyde-3-phosphate dehydrogenase (Homo sapiens) (UniProt P04406)
Nature of the assay: CLD_GAPDH_48hr: CellzDirect (CLD) Gene Expression Assay for Baseline Control (Glyceraldehyde 3-phosphate dehydrogenase) at 48 hours (AID 2283706).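 Also: active means higher GAPDH mRNA than DMSO vehicle.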 In a few lines: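 GAPDH baseline-control readout: qNPA chemiluminescent mRNA quantitation in human liver primary cells 48 h after daily dosing on two consecutive days, vehicle 0.2% DMSO; gain of signal fitted against DMSO, cytotoxicity flagged by phase-contrast morphology.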

Read-out in assay [7]: alkyl and aryl transferase (GSTA2), GSTA2 (gene 2939)
Kind of assay: CLD_GSTA2_48hr: CellzDirect (CLD) Gene Expression Assay for alkyl and aryl transferase (GSTA2) at 48 hours (AID 2283708).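 Also: active means mRNA induction above DMSO vehicle baseline.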 In a few lines: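 GSTA2 mRNA quantified by qNPA chemiluminescence in human primary hepatocyte lysates after 48 h of daily fresh chemical dosing. Increases fitted against 0.2% DMSO vehicle baseline; cytotoxicity from morphology annotated yes/no.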

Read-out in assay [8]: glucuronosyltransferase (UGT1A1), UGT1A1 (gene 54658)
Nature of the assay: CLD_UGT1A1_48hr: CellzDirect (CLD) Gene Expression Assay for glucuronosyltransferase (UGT1A1) at 48 hours (AID 2283709).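 Also: actives increase expression relative to DMSO so potency refers to induction.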 In a few lines: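 Quantitative nuclease protection assay (chemiluminescent) for UGT1A1 mRNA at 48 h in human hepatocyte cultures from two donors, redosed daily with fresh solutions. Induction fitted relative to 0.2% DMSO; phase-contrast morphology annotated cytotoxicity.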

Read-out in assay [9]: sulfotransferase (SULT2A), SULT2A1 (gene 6822)
Nature of the assay: CLD_SULT2A_48hr: CellzDirect (CLD) Gene Expression Assay for sulfotransferase (SULT2A) at 48 hours (AID 2283710).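 Also: hits raise SULT2A1 transcript above the 0.2% DMSO vehicle baseline.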 In a few lines: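 SULT2A1 transcript measured by qNPA chemiluminescence in human primary hepatocyte cultures after 48 h, with fresh dosing solutions on two consecutive days; gain-of-signal fitting against 0.2% DMSO vehicle; cytotoxicity annotated from phase-contrast morphology.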

A short description of assay [10]: ArunA_CellTiter_hNC: Viability Assessment in the ArunA Biomedical's Oris Neural Crest (hNC) Cell Migration Assay (AID 2283752). In a few lines:
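Seed 60,000 hNC cells per well onto Matrigel in basal growth medium containing LIF and bFGF. Incubate 16 h at 37C. Replace with test medium containing chemical for 72 h, then assess viability by CellTiter Aqueous One.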

Assay [11] is described as follows: ArunA_CellTiter_hNP: Viability Assessment in the ArunA Biomedical's Oris Neural Crest (hNC) Cell Migration Assay (AID 2283753). In a few lines: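 Viability read with CellTiter 96 Aqueous One after 72 h chemical exposure of human hNP1 neuroprogenitors, which were plated on Matrigel in LIF/bFGF medium 16 h beforehand. Endpoint fitted in positive direction relative to DMSO.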

The nature of assay [12]: ArunA_Migration_hNP: ArunA Biomedical's Oris Neuroprogenitor (hNP) Cell Migration Assay (AID 2283754). In a few lines: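 Readout is calcein-AM fluorescence (ex494/em517) of cells migrating into the detection zone, relative to DMSO. hNP1 cells (H9-derived) grown on Matrigel behind stoppers 16 h, then stoppers pulled and chemical applied 72 h; cytochalasin D as control.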

A short description of assay [13]: ArunA_Migration_hNC: ArunA Biomedical's Oris Neural Crest (hNC) Cell Migration Assay (AID 2283755). In a few lines: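 Calcein-AM fluorescence (ex494 nm/em 517 nm) in the stopper-defined detection zone quantifies migration of hNC cells after 72 h chemical exposure; 60,000 cells/well plated on Matrigel with LIF and bFGF, 16 h pre-incubation. DMSO baseline.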
Assay [14] concerns chicken Androgen Receptor (AR), gene 422165. Kind of assay: ATG_chAR_XSP1: Attagene TRANS-FACTORIAL Multi-Species (XSP1) HepG2 Assay for chicken Androgen Receptor (AR) (AID 2283768). In a few lines: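 Reporter mRNA read by RT-PCR with fluorescent labelling and capillary electrophoresis 24 h after chemical dosing of transiently transfected HepG2 cells. Chicken AR-Gal4 chimera, partially stimulated with 3 nM 6-alpha-fluorotestosterone; activity fitted upward relative to DMSO.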

In assay [15] the test system is zebrafish Androgen Receptor (AR), gene 100005148. Nature of the assay: ATG_zfAR_XSP1: Attagene TRANS-FACTORIAL Multi-Species (XSP1) HepG2 Assay for zebrafish Androgen Receptor (AR) (AID 2283771). In a few lines: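 Gain-of-signal versus DMSO was measured as reporter transcripts quantified by RT-PCR, fluorescent labelling and capillary electrophoresis after 24 h chemical exposure. The cells were HepG2 expressing a chimeric zebrafish AR-GAL4, co-stimulated with 3 nM 6-alpha-fluorotestosterone.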

The target of assay [16] is zebrafish Estrogen Receptor (ESR1), esr1 (gene 259252) (UniProt P57717). Nature of the assay: ATG_zfER1_XSP1: Attagene TRANS-FACTORIAL Multi-Species (XSP1) HepG2 Assay for zebrafish Estrogen Receptor (ESR1) (AID 2283772). In a few lines:
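Reporter mRNA induction, gauged via RT-PCR/capillary electrophoresis fluorescence relative to DMSO controls, in HepG2 cells transiently carrying GAL4-UAS reporter units; 24 h dosing.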

Read-out in assay [17]: organic anion transporter (SLCO1B1), SLCO1B1 (gene 10599)
Nature of the assay: CLD_SLCO1B1_48hr: CellzDirect (CLD) Gene Expression Assay for organic anion transporter (SLCO1B1) at 48 hours (AID 2283707). In a few lines: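 SLCO1B1 transcript quantified by qNPA with chemiluminescent readout after 48 h of once-daily chemical exposure. Cultured human primary hepatocytes came from two donors, with 0.2% DMSO vehicle; positive-direction fitting against DMSO, cytotoxicity flagged by morphology.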

Structures are written as SMILES. Several values for one entry are separate records, joined by “and”; a condition that tells them apart may be missing. Equal entries are not always repeated. Inconclusive results are not listed. The source holds several records for some structures; these can differ, active in one and inactive in another. Activity calls are given as the source filed them. The calls were made as follows, unless noted: active = hit-call score of the fitted dose curve at least 0.9, where 1 is the maximum; inconclusive = response in the unintended direction; inactive = score below 0.9.

Sequence of Luciferin 4-monooxygenase (Photinus pyralis) (P08659 whole entry, looked up): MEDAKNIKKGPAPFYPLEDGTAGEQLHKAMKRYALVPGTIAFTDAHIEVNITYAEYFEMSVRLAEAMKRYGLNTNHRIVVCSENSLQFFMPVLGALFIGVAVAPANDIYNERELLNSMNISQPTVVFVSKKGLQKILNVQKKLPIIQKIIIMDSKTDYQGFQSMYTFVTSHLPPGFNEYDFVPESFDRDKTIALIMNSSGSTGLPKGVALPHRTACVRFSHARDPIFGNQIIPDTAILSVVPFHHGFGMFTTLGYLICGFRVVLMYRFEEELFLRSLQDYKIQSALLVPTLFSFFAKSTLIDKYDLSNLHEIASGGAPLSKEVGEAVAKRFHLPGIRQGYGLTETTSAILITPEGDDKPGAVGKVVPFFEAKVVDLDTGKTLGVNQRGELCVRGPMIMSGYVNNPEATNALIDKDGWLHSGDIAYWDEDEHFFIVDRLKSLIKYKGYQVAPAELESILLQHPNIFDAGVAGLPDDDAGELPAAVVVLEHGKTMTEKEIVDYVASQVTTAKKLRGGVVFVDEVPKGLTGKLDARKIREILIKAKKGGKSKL
Sequence of zebrafish Estrogen Receptor (ESR1), esr1 (gene 259252) (P57717 whole entry, looked up, the tested form may be a part): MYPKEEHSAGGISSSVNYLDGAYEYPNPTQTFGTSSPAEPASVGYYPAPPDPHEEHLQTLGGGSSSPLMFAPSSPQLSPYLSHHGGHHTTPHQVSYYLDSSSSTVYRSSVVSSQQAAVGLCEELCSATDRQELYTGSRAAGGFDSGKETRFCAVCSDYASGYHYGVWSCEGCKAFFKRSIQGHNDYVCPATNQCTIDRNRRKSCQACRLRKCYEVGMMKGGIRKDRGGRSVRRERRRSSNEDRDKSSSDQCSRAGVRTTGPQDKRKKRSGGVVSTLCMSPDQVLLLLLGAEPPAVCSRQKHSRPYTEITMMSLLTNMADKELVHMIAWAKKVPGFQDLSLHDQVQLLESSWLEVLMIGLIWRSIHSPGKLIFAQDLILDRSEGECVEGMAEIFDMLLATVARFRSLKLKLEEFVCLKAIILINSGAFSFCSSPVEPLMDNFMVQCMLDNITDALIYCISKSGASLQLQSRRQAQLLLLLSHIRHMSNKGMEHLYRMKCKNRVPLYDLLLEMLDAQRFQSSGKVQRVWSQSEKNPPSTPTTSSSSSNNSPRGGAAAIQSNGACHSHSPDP
Sequence of Glyceraldehyde-3-phosphate dehydrogenase (Homo sapiens) (P04406 whole entry, looked up): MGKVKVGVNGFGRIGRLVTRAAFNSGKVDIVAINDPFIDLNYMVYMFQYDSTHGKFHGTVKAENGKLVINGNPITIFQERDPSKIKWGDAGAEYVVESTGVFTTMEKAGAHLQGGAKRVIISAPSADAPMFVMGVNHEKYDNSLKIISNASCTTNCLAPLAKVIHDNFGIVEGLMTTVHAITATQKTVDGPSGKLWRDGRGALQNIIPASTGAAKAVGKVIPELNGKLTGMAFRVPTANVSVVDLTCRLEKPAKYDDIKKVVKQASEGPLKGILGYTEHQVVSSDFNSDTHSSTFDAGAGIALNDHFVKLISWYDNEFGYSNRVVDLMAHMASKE

For `C1CC2OC2CC1C1CO1` (stereo unspecified), the concentration at half-maximal activity (AC50) (in general, the midpoint of the concentration-response curve, whichever way the signal moves) in assay [1] is 47 µM (active); in [2] it was 66.1 µM (active). The outcome in assay [3] was inactive.
In the case of `CCCCCCCCOC(=O)c1ccccc1C(=O)OCCCCCCCC`, the result in assay [1], in assay [2], in [4], in assay [3] and in assay [5] was inactive.
For `ClC1=C(Cl)[C@]2(Cl)[C@@H]3[C@H]4C[C@H]([C@@H]5O[C@H]45)[C@@H]3[C@@]1(Cl)C2(Cl)Cl`, the concentration at half-maximal activity (AC50) was 78.7 µM (active) in assay [1], 72.4 µM (active) in assay [2] and 4.96 µM (active) in assay [4].
As to `C=CC(=O)NCNC(=O)C=C`, the AC50 in assay [1] is 81.3 µM (active); in assay [2], 73.2 µM (active). Also, the call in assay [3] was inactive.
With `O=NN(c1ccccc1)c1ccccc1`, the outcome in assay [1], in assay [2] and in assay [3] was inactive.
Turning to `Cc1ccccc1CO[C@@H]1C[C@@]2(C(C)C)CC[C@]1(C)O2`, the result in assay [6], in [7], in assay [9], in [4], in assay [3] and in [5] was inactive. In addition, the half-maximal activity concentration (AC50) in assay [8] is 7.69 µM (active).
Consider `COS(=O)(=O)OC`, for which the result in assay [1], in assay [3] and in [5] was inactive.
In the case of `Nc1ccc(-c2ccc(N)cc2)cc1`, the outcome in assay [4] and in assay [3] was inactive.
Take `Oc1ccc(C(c2ccc(O)cc2)(C(F)(F)F)C(F)(F)F)cc1`: the result in assay [1], in [5], in assay [14] and in [15] was inactive. For the same molecule, the AC50 in assay [3] was 45 µM (active); in [10], 9.41 µM (active); in assay [11] it was 12.2 µM (active); in assay [12], 24.6 µM (active); in assay [13], 9.68 µM (active); in assay [16], 187 nM (active) and 272 nM (active).
For the molecule `CCSC(=O)N(CC)C1CCCCC1`, the call in assay [6], in assay [17], in [8], in [9], in [4] and in assay [3] was inactive. Moreover, the AC50 in assay [7] is 7.96 µM (active); in assay [1], 32.1 µM (active); in [2], 35.2 µM (active).
As to `Nn1cnnc1`, the outcome in assay [1], in assay [2] and in [3] was inactive.
As to `Oc1ccc(Cl)cc1Cl`, the molecule was classed as inactive in assay [4] and in assay [3].
In the case of `Clc1ccc(C(c2ccccc2Cl)C(Cl)(Cl)Cl)cc1` (stereo unspecified), the values for the AC50 in assay [1], in [2] and in assay [16] were 54.5 µM (active), 69.9 µM (active) and 2.48 µM (active), respectively. The molecule was called inactive in assay [4], in assay [3] and in [15].
Consider `C=CC(N)=O`, for which the outcome in assay [1], in [4] and in assay [3] was inactive.
Turning to `CO/C=C(/C(=O)OC)c1ccccc1COc1cccc(C(F)(F)F)n1`, the result in [1] and in assay [2] was inactive. Besides, in assay [3], the AC50 was 28.7 µM (active).
Turning to `CC1=C2C[C@H]3[C@@H](CC=C4C[C@@H](O)CC[C@@]43C)[C@@H]2CC[C@]12O[C@@H]1C[C@H](C)CN[C@H]1[C@H]2C`, the outcome in assay [1], in assay [2] and in assay [4] was inactive. In assay [3], the AC50 is 44.8 µM (active).
Consider `Sc1ccccc1`, for which the outcome in [2] and in assay [5] was inactive.
Consider `CCCCCCOC(=O)c1ccccc1C(=O)OCCCCCC`, for which the result in assay [1], in [4] and in assay [3] was inactive. Also, the AC50 in assay [2] was 3.69 µM (active); in assay [4] it was 25.5 µM (active).
For the molecule `Cc1cc(-c2ccc(N)c(C)c2)ccc1N`, the result in assay [4] and in assay [3] was inactive.
Consider `CCC(=O)O[C@H]1CC[C@H]2[C@@H]3CCC4=CC(=O)CC[C@]4(C)[C@H]3CC[C@]12C`, for which the concentration at half-maximal activity (AC50) in [1] is 20.6 µM (active); in [2] it was 28.6 µM (active); in assay [4] it was 82 µM (active). In addition, the call in [3] and in [5] was inactive.
Take `ClC1=C(Cl)[C@]2(Cl)[C@@H]3[C@@H]4C[C@@H]([C@H]5O[C@@H]45)[C@@H]3[C@@]1(Cl)C2(Cl)Cl`: the outcome in assay [1] and in assay [3] was inactive.
For the molecule `CCCCCCCCCC[N+](C)(C)CCCCCCCCCC`, the half-maximal activity concentration (AC50) was 2.44 µM (active) in assay [1], 1.94 µM (active) in [2] and 39.7 µM (active) in assay [3]. Further, in [5], the result was inactive.
In the case of `Cc1cc(O)ccc1Cl`, the result in assay [1], in [2], in [4] and in assay [3] was inactive.
As for `CCNc1nc(NC(C)C)nc(SC)n1`, the molecule was called inactive in assay [6], in assay [8], in assay [9] and in assay [4]. The AC50 was 8.73 µM (active) in assay [7], 34.3 µM (active) in assay [1], 33.3 µM (active) in [2] and 76.9 µM (active) in assay [3].
